From PubChem BioAssay
An excerpt weighted towards active compounds, which were near 9.4% of everything screened.
NPC1 promoter act: NPC1 promoter activation; Potency, µM (titrated, usually from 9.22 µM), without a hit: at the top dose activation, usual class: activators; 2.4% of 320,000 active; Huh7 NPC1 promoter luciferase reporter, 24 h; further: % of control where 0% means no effect; nearly all actives have a fitted effect of over 60% in size
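Huh7 reporter cells (NPC1 promoter driving luciferase) are dosed with compound for 24 h at 37 °C, 5% CO2; luciferase detection reagent is then added and luminescence measured after 10 min at ambient temperature.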
FLuc counter: counter-screen for miR-21 project: firefly luciferase inhibitors or activators | Potency, µM (highest dose often 57.5 µM), for inactives: at the highest dose activity change, negative = inhibition, actives largely listed as inhibitors | 6.9% of 360,000 active | AID 588342 | P08659 | purified FLuc, Km substrates, luminescence inhibition;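 further: plate controls were vehicle for no effect and reference inhibitor for full effect; nearly all actives have a fitted effect of over 55% in size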
Target sequence (P08659 whole entry, looked up): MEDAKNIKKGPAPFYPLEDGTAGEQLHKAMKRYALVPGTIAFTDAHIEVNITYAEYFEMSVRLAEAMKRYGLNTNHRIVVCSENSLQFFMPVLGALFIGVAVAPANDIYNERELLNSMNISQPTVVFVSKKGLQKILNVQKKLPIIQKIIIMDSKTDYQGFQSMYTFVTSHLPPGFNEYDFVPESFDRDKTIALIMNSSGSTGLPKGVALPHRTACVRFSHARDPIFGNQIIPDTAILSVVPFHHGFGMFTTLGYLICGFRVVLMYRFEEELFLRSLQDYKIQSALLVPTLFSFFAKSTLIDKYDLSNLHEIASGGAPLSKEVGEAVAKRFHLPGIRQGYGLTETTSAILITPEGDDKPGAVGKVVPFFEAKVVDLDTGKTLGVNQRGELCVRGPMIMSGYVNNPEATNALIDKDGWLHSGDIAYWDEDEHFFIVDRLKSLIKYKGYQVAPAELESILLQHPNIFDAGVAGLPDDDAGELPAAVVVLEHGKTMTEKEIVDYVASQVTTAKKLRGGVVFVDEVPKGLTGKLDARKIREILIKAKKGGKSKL
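Purified P. pyralis luciferase, 10 nM final, with Km-level 10 uM D-luciferin and 10 uM ATP in 50 mM Tris acetate pH 7.5, 10 mM Mg acetate, 0.01% Tween-20, 0.05% BSA; 6-point qHTS titration about 60 µM downward; luminescence read.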
ELG1 genotox: induces genotoxicity in HEK293T cells with luciferase-tagged ELG1. 1.3% of 330,000 active. HEK293T ELG1-luciferase reporter, luminescence, 16 h. Potency, µM (doses to about 46 µM), inactives show at the top dose activity change, positive = activation, most hits filed as activators; further: % of control where 0% means no effect; nearly all actives have a fitted effect of over 60% in size
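Luminescence read-out: rising ELG1-luciferase signal, reflecting elevated ELG1 protein under genetic stress, flags genotoxic compounds. Cells were treated for 16 hr at 37 °C before ONE-Glo detection.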
Rab9 prom act: activators of Rab9 promoter. AID 485297. 2.8% of 320,000 active. Huh7 Rab9 promoter-luciferase reporter, luminescence, 24 h. Potency, µM (highest dose often 9.22 µM), without a hit: top-dose activation, negative = inhibition, most hits filed as activators; further: % of control where 0% means no effect; nearly all actives have a fitted effect of over 60% in size
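Huh7 reporter line, Rab9 promoter upstream of luciferase. Compound exposure 24 h at 37 °C in reduced-serum medium with 10% FBS. Read-out: luminescence.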
SMN2 splice enh: SMN2 splice variant enhancement; Potency, µM (doses to about 46.1 µM), inactives show at the top dose activity change, positive = activation, hits mostly activators; HEK293 SMN2-luciferase splicing reporter, luminescence, 30-36 h; AID 1458; 2.8% of 210,000 active; further: % of control where 0% means no effect; nearly all actives have a fitted effect of over 55% in size
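qHTS luciferase splicing reporter: luminescence rises when SMN2 exon 7 is included in transfected HEK293 cells. Compound exposure lasted 30-36 h at 37C, with 4.5 mM final sodium butyrate as control, followed by a ONE-Glo read.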
ELG1 repair inh: blocks ELG1-dependent DNA repair in HEK293T cells | HEK293T ELG1-luciferase reporter, luminescence, 16 h; DNA damage induced by 5-fluorouridine | Potency, µM (titrated, usually from 46.1 µM), inactives show at the top dose activity change, negative = inhibition, hits mostly inhibitors | 2.3% of 330,000 active; further: on the % scale 0 is the no-effect control and ±100 the full control effect; nearly all actives have a fitted effect of over 55% in size
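Quantitative HTS, concentration-response format. 2,000 cells/well co-treated with 5-fluorouridine and compound, 16 hr in 5% CO2 at 37 °C; ONE-Glo luminescence read after 30 min.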
Starred values were filed as active, the others as inactive; ? = inconclusive; . = no result shown. The call rests on the fitted dose curve; in most records, active means well fitted curve in the direction sought with a large enough effect; inconclusive means small, poorly fitted or top-dose-only effect, or another doubt; inactive means no such curve, though single readings can be large; an effect the other way counts as inactive or inconclusive. Potency means the concentration at half of the fitted maximal effect.

SMILES | NPC1 promoter act | FLuc counter | ELG1 genotox | Rab9 prom act | SMN2 splice enh | ELG1 repair inh
O=C(Nc1ccc(OCC(=O)N2CCOCC2)cc1)Nc1cccc(Cl)c1 | 9% | 12µM* | -2% | 4% | . | -2%
Cc1cc(CNC(=O)c2ccc3nc(Cc4ccccc4F)oc3c2)nn1C | 2.8µM* | 11µM* | ? | 3.2µM* | . | ?
O=C(NC1CC1)c1ccc(Cn2c(SCc3ccccc3F)nc3cccnc32)cc1 | . | 4.8µM* | . | . | . | .
O=CN/N=C/c1c(O)ccc2ccccc12 | -33% | -1% | 0% | -29% | . | 21µM*
COc1ccccc1/C=C/C(=O)Nc1ccc2c(c1)OCCO2 | ? | 0.85µM* | ? | 0.71µM* | 2.8µM* | ?
CCOC(=O)CSc1nc2cc(C)cc(C)c2cc1C#N | ? | 0% | 11% | ? | 0% | 29%
Oc1c(C=Nc2cccc3cccnc23)sc2ccccc12 | -4% | 0.38µM* | 3.3µM* | -20% | -6% | ?
Cc1ccc(C(=O)Nc2sc3c(c2C(=O)O)CCCC3)o1 | ? | 12µM* | 4% | ? | . | ?
Cc1cccc(N2CCN(c3cc(C)nc4c(-c5ccc(Cl)cc5)c(C)nn34)CC2C)c1 (centres undefined) | . | 1% | . | . | . | .
CCOCCc1nnc(NC(=O)C(=O)c2cc(C)n(-c3ccc(C)c(C)c3)c2C)s1 | . | 2% | . | . | . | .
Cc1ccc2c(c1)c1ncnc(N3CCC4(CC3)OCCO4)c1n2C | 17% | 11µM* | 15% | 16% | ? | ?
COc1cc(/C=C/C(=O)c2cccc([N+](=O)[O-])c2)cc(OC)c1OC | -2% | -1% | -8% | -7% | 5% | ?
CCCOC1CCCN(C(=O)c2cc(COc3ccc(F)c(F)c3)on2)C1 (centres undefined) | 2.8µM* | 21µM* | ? | 2.8µM* | . | ?
CC(=O)Oc1ccc2occ(C(=O)c3cccs3)c2c1 | ? | 13µM* | ? | ? | -1% | ?
CC(C)C(=O)Nc1ccc(Nc2ccccc2)cc1 | 0% | 19µM* | 20% | -5% | 21% | 20%
COc1ccc(C(=O)C2CCCN(C(=O)c3ccccc3C(C)=O)C2)cc1F (centres undefined) | -2% | ? | 4% | 17% | . | 0%
CN1CCN(C(=O)CSc2nc3ccc(NC(=O)c4ccccc4F)cc3s2)CC1 | 17% | 19µM* | 2% | 15% | . | ?
CCOc1ccc(NC(=O)NCCn2nnc3cc(S(=O)(=O)N(C)C)ccc32)cc1 | . | -1% | . | . | . | .
COc1cc(Cl)c(C)cc1NC(=O)Cn1cnc2sc(C)c(S(=O)(=O)N3CCCCC3)c2c1=O | . | 3% | . | . | -14% | .
Cc1ccc(Cc2nc(-c3ccncc3)no2)cc1 | 4% | -14% | 0% | 11% | 2% | ?
COC(=O)c1cccc(S(=O)(=O)N2CCC(NC(=O)NC34CC5CC(CC(C5)C3)C4)CC2)c1 | -2% | -2% | -10% | 1% | -14% | ?
O=C(COc1ccc(Cl)cc1)Nc1ccc2[nH]ncc2c1 | 3% | -16% | -3% | -1% | . | 0%
Cc1ccc(C(=O)CSc2nnc3ccccn23)c(C)c1 | 2µM* | 2.7µM* | 4.6µM* | 0.79µM* | 10µM* | ?
Cc1ccc(-n2c(C)cc(/C=N/NC(=O)c3ccncc3)c2C)c(C)c1 | -5% | 12µM* | -4% | 8% | -10% | 5%
CCOC(=O)c1ccc(N=c2ssnc2Cl)cc1 | -2% | ? | -2% | -4% | -9% | -26%
O=c1[nH]c(SCc2nc3c(cnn3-c3ccccc3)c(=O)[nH]2)nc2ccccc12 | ? | ? | 8% | 2µM* | 18µM* | ?
Cc1nn(-c2ccc(C(F)(F)F)cn2)c(C)c1Oc1ccccc1O | 6% | ? | 4% | -1% | -11% | -5%
S=c1[nH]nc(-c2cc(-c3ccccc3)n[nH]2)n1/N=C/C=C/c1ccccc1 | -1% | 6.7µM* | 3% | 1% | . | ?
CSc1ccccc1OCc1cc(C(=O)NC(C)CCn2cccn2)no1 (centres undefined) | -3% | ? | -3% | 1% | . | -2%
CCOC(=O)C1CCCN(C(=O)c2cc(Nc3ccc(OC)cc3OC)nc3ccccc23)C1 (centres undefined) | 10% | 9.5µM* | -8% | 10% | -3% | ?
